Source: PubChem BioAssay AID1159580 (chemical genetic matrix, 2015)
About 2,000 (36%) of roughly 5,500 compounds were called active. Roughly 18% stayed inconclusive and do not appear here. Rule as the data show it: active = normalized growth mostly below about 0.91 (no sharp cut-off); inconclusive = no clear call, values can overlap the other calls; inactive = mostly above about 0.92. The list shows a part of the results.

Assay: chemical genetic growth profiling, strain panel (AID 1159580);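 also: tested at 20 µM; growth read once vehicle control cultures reached saturation at 30 °C; 1 = growth at the plate median or of vehicle wells; lower values mean less growth of the strain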
Settings: S. cerevisiae deletion strains, growth OD

Measured: normalized growth

NC(=O)c1cc(N2CC2)c([N+](=O)[O-])cc1[N+](=O)[O-]
inactive: locus YAL040C, strain CLN3, hits give low values 1 | locus YCL061C, strain MRC1 (second series), hits give low values 0.994 | locus YDR363W, strain ESC2, hits give low values 0.993 | locus YER002W, strain NOP16, hits give low values 1.02 | locus YMR263W, strain SAP30, hits give low values 1 | locus YMR307W, strain GAS1, hits give low values 0.986 | locus YNL175C, strain NOP13, hits give low values 1.02 | locus YNL197C, strain WHI3, hits give low values 1 | locus YNL224C, strain SQS1, hits give low values 0.997 | locus YOR083W, strain WHI5 (second series), hits give low values 1.01
